PME-1 Maybr inh: inhibitors of human PME-1 in Maybridge library; Protein phosphatase methylesterase 1 (Homo sapiens), Q9Y570; recombinant PME-1, FP-Rh probe fluorescence polarization; inhibition, % at 9 µM; hit rate 0.5% among 16,000; in the data active means inhibition above about 30%
Target sequence (Q9Y570 whole entry, looked up): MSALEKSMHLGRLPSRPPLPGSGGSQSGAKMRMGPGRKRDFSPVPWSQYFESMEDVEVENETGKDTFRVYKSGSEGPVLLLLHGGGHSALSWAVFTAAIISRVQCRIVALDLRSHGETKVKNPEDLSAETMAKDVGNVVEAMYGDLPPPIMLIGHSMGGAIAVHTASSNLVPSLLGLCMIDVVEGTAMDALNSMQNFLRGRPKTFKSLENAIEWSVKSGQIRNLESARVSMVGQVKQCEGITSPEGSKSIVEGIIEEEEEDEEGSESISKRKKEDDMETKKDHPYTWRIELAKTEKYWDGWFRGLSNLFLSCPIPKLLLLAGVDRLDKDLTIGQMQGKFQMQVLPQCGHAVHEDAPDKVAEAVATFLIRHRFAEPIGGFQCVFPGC
S1P1 agonist: activates the human S1P1 receptor; S1P1 agonist cell-based reporter assay; hit rate 1.5% among 16,000; activation, % at 4.5 µM; Sphingosine 1-phosphate receptor 1 (Homo sapiens), P21453; AID 1044, 2008; in the data active means activation above about 80%
rat GALR2 agon: agonists of rat galanin receptor 2 (GALR2) | hit rate 0.5% among 16,000 | cell-based GALR2 agonist screen | activation, % at 10 µM | AID 833, 2007; in the data active means activation above about 15%
TLR4-MyD88 inh: inhibitors of human TLR4-MyD88 binding; inhibition, % at 10 µM; hit rate 0.06% among 16,000; Cell-based TLR4-MyD88 binding inhibition assay; Toll-like receptor 4 (Homo sapiens), O00206; in the data active means inhibition above about 45%
KOR antag MB: antagonists of human kappa opioid receptor OPRK1, Maybridge library | hit rate 0.4% among 16,000 | inhibition, % at 9 µM | Kappa-type opioid receptor (Homo sapiens), P41145 | AID 652031, 2013 | OPRK1 cells, antagonist mode, fluorescence readout; in the data active means inhibition above about 50%
A number is an active result; . = inactive; / = not tested or not shown. Sampled rows, rich in hits. Any-hit rate of the full collection: about 2.8%.

SMILES | PME-1 Maybr inh | S1P1 agonist | rat GALR2 agon | TLR4-MyD88 inh | KOR antag MB
Cc1cc(C(F)(F)F)cc(-n2cc(C#N)c(N)n2)n1 | . | . | . | . | .
O=C1c2cccc3c([N+](=O)[O-])ccc(c23)C(=O)N1Cc1cccnc1 | 32.9 | . | . | . | .
Cc1occc1C(=O)/C(C#N)=C/N=S(C)(=O)c1ccc(Oc2ccc([N+](=O)[O-])cn2)cc1 (configuration not stated) | . | . | . | . | .
CCOC(=O)CNc1ccc(C(F)(F)F)cc1 | . | . | 61.1 | . | .
Cn1c(=O)c2c3nc4ccccc4cc3c(=O)n(C)c2n(C)c1=O | . | . | . | . | .
CC(=O)Nc1ccc(OC(F)(F)F)cc1Cl | . | . | . | . | .
N/C(=N\OC(=O)c1ccc(OCC(F)(F)F)nc1)c1cccc(Cl)c1 | . | 94.7 | . | . | .
CS(=O)(=O)Cc1nnc(-c2cccc([N+](=O)[O-])c2)o1 | . | . | . | . | .
O=C1Nc2ccc(OC(F)(F)F)cc2C1=O | . | . | 25.8 | . | .
O=[N+]([O-])c1cc(Cl)ccc1Sc1ccccc1NS(=O)(=O)c1ccc(F)cc1 | 63.1 | . | . | . | .
O=c1c2c(-c3ccc([N+](=O)[O-])cc3)onc2n(-c2ccccc2)c(=O)n1-c1ccccc1 | . | 123.0 | . | . | .
Nc1ccccc1Sc1ccc(Cl)cc1[N+](=O)[O-] | . | . | . | . | .
Cn1c(=O)c2cc3cc(Cl)ccc3nc2c2c(=O)n(-c3ccccc3)c(=O)n(-c3ccccc3)c21 | . | . | . | . | 70.1
COc1ccc(/C=C2/N=C(c3ccccc3)NC2=O)cc1 | . | . | 15.0 | . | .
N/C(=N\OC(=O)c1cccc(C(F)(F)F)n1)c1cccc(C(F)(F)F)c1 | . | 90.7 | . | . | .
CCOC(=O)/C(C#N)=C/c1cn(-c2ccccc2)nc1-c1ccccc1 | . | . | 69.5 | . | .
O=C(NNc1c(Cl)cncc1Cl)C(c1ccccc1)c1ccccc1 | . | . | . | . | .
Cc1c2c(=O)n(C)ncc2c(-c2ccccc2)n1-c1ccc([N+](=O)[O-])cc1 | . | . | . | . | .
CC(=O)c1sccc1NC(=O)CSCc1ccc(Cl)cc1 | . | . | . | . | .
O=C(Nc1ccc(N2CCOCC2)cc1Cl)C1CCN(C(=O)OCc2ccccc2)CC1 | . | 101.5 | . | . | .
Cc1cc(-c2onc(C)c2C(=O)O/N=C(\N)c2cccc(C(F)(F)F)c2)no1 | . | . | . | . | .
O=S(=O)(c1ccccc1)N1CCN(c2ncnc3sccc23)CC1 | . | 92.1 | . | . | .
O=[N+]([O-])c1cccc(Cl)c1Oc1ccc(S(=O)(=O)N2CCOCC2)cc1 | 33.0 | . | . | . | .
O=S(=O)(Nc1ccc(Cl)cc1)c1ccccc1I | . | . | . | . | .
COC(=O)/C=C1\SC(=Nc2ccc(Cl)cc2)N(c2ccc(Cl)cc2)C1=O | . | . | . | . | 64.9
SMILES | PME-1 Maybr inh | S1P1 agonist | rat GALR2 agon | TLR4-MyD88 inh | KOR antag MB
CC(C)(C)OC(=O)N1CCCN(S(=O)(=O)c2ccc3c(c2)CCO3)CC1 | . | . | . | . | .
COc1ccc(NC(=S)NC(=O)c2ccccc2)c([N+](=O)[O-])c1 | . | . | . | . | .
Cc1ccc(-c2csc3ncnc(NCc4ccco4)c23)cc1 | . | 86.8 | . | . | .
FC(F)(F)c1c(-c2nnnn2-c2ccccc2)cnn1-c1ccccc1 | . | . | . | . | .
CCOC(=O)[C@@H](N)CCSC | . | . | . | . | 51.8
CCOC(=O)c1c(NC(=O)c2ccc3ncccc3c2)sc(C)c1C | . | . | 41.8 | / | .
Cc1[nH]nc2oc(=O)cc(-c3ccccc3)c12 | . | . | . | . | .
Cc1c(-c2csc(-c3ccc4c(c3)OCCO4)n2)cnn1-c1ccccc1 | . | . | . | . | .
CCOC(=O)C(N)CCCCN (configuration not stated) | . | . | . | . | .
NC(=NC(=O)c1cccc(C(F)(F)F)c1)c1ccc(C(F)(F)F)cn1 | . | . | . | . | 58.4
O=C(NCCSCc1ccco1)C1CC1 | . | . | . | . | .
C/S(=N\S(=O)(=O)c1ccc(Cl)cc1)c1sc(Cl)c2c1C(=O)CC(C)(C)C2 (configuration not stated) | . | 82.6 | . | . | .
Cc1nn(-c2ccccc2)nc1C(=O)Oc1ccc(CC#N)cc1 | . | . | . | . | .
CCOC(=O)NC(=S)Nc1ccc(C(C)(C)C)cc1 | . | . | . | . | .
Cn1ncc2c(NNC(=S)Nc3ccc(F)cc3F)ncnc21 | . | . | . | . | .
O=C1CSCC(=O)N1c1csc(C(F)(F)F)c1-c1ccccc1 | . | 100.0 | . | . | .
N#Cc1c(C(F)(F)F)c([N+](=O)[O-])c(-c2cccc([N+](=O)[O-])c2)[nH]c1=O | . | . | 25.1 | . | .
CSc1nc(CSc2ccc(Cl)cc2)nc(C2CC2)c1C#N | . | . | . | . | .
O=Cc1c(O)c2ccccc2c2ccccc12 | 30.6 | . | . | . | 72.4
O=C(Nc1ccccc1)OCCOc1cc(C(F)(F)F)ccn1 | . | . | . | . | .
O=c1c2cc(-c3ccccc3)sc2nnn1/N=C/c1cccs1 | . | . | . | . | 70.9
O=C(O)c1cc([N+](=O)[O-])ccc1Oc1cncc(Cl)c1 | . | . | . | . | .
Cc1[nH]c2ccccc2c1SCc1n[nH]c(=S)n1C | 34.1 | . | 20.1 | . | .
C[n+]1cccc(-c2n[nH]c(-c3ccccc3)n2)c1 | . | 110.0 | . | . | .
FC(F)(F)c1cnc(NCCNc2nccc(C(F)(F)F)n2)c(Cl)c1 | . | . | . | . | .
SMILES | PME-1 Maybr inh | S1P1 agonist | rat GALR2 agon | TLR4-MyD88 inh | KOR antag MB
COc1ccc(S(=O)(=O)N2CCN(c3ccc(C(F)(F)F)cc3[N+](=O)[O-])CC2)cc1OC | . | . | 79.7 | . | .
N/C(=N/OC(=O)Nc1ccc(Cl)cc1)c1csc([N+](=O)[O-])c1 | . | . | . | . | .
COc1ccc(/C=C2/N=C(c3ccccc3)NN(Cc3ccccc3)C2=O)cc1 | . | . | . | . | .
Cc1ccc(C)c(CSc2nc(C3CCCCC3)c(C#N)c(=O)[nH]2)c1 | . | 97.0 | . | . | .
CCOC(=O)/C(N=Nc1ccc(C(F)(F)F)cc1)=C(/O)CSc1nnc(C(F)(F)F)n1C | . | . | . | . | .
CC(C)S(=O)(=O)/C(C#N)=C/Nc1ccc(Cl)cc1 | . | . | . | . | .
O=[N+]([O-])c1c(NCc2ccco2)ncnc1NCc1ccco1 | . | . | . | . | .
COC(=O)c1cc(-c2ccc(OC)cc2)c(-c2ccc(OC)cc2)s1 | . | . | . | . | 78.4
S=c1[nH]nc(-c2ccccc2)n1/N=C/c1cccs1 | . | . | . | . | .
COc1ccccc1CC(=O)NC1CC2CCC(C1)N2C (configuration not stated) | . | . | . | . | .
CCOC(=O)/C(C(=S)Nc1ccccc1)=C(\C)NCc1ccco1 | . | . | . | . | .
COc1ccc(NC(=S)NC(C)(C)C)c([N+](=O)[O-])c1 | . | 89.8 | . | . | .

High-throughput results deposited in PubChem by The Scripps Research Institute Molecular Screening Center.
